The results in this text go back to ChEMBL document CHEMBL3988442, “University of Dundee, Small-Polar-MMV Screening Library” (2021).

The structures appear in SMILES notation. Screen size: about 48,000 compounds; about 13,000 (27%) showed an effect of 50% or more. This is one part of the list.

The experiment deals with Wolbachia pipientis. The experiment is described as follows: Anti-Wolbachia Cell-Based Screen. It is filed as functional. Further details: scale not given: in the data most compounds retested in dose-response had high values. The following applies: 5 µM.
Consider `Cc1nc(-c2cccc(C(=O)N(C)CC(C)O)c2)cs1` (configuration not stated), for which the “Percent Effect” value is -6.133%. Next, `COC(=O)c1ccc(N2CCN(CC(=O)NC(N)=O)C(C)C2)cc1` (configuration not stated): 126.9%. Then `COCC1CN(S(C)(=O)=O)Cc2ncn(CC3CC3)c21` (configuration not stated), with -3.416%; and `Cc1nn(C)c(C)c1C1CCCN1C(=O)c1cnc2n[nH]c(C)c2c1` (configuration not stated), with -6.27%.

As to `Cc1cc(-n2cccn2)ccc1CN1C[C@@H](CN(C)C)[C@@H](CO)C1`, the “Percent Effect” value is on record as 14.35%. Then `Cn1nc(C(=O)NCc2ccccn2)c2c1CCS(=O)(=O)C2`, with 2.968%. Next, `CC(c1cccnc1)N1CCN(CCc2ccccn2)CC1` (configuration not stated): -1.072%; `Cc1ncsc1CN1C[C@@H](OCC(=O)N(C)C)[C@H]2OCCC[C@H]21.O=C(O)C(F)(F)F`: -4.628%. Then `CCc1ccsc1C(=O)NC(C#N)CC(C)C` (configuration not stated), with 102.3%.

For the compound `CO[C@H]1CN(C(=O)c2ccc3oc(C)cc3c2)CC[C@@]12CCCO2`, the “Percent Effect” value was 0.1168%. Next, `CC(C)(C)OC(=O)N1CC(=O)N(Cc2ccco2)CC(O)C1` (configuration not stated): 112.7%; `c1csc(-c2nc(CNC3CCc4ncnn4C3)co2)c1` (configuration not stated): -0.5039%.

As for `O=C(NCCN1CCCCC1)c1nc2ccccc2c(=O)[nH]1`, the “Percent Effect” value was 8.44%. For the compound `Cc1cnn(CCNCc2cccnc2)c1`, the “Percent Effect” value came out at -0.61%.

Regarding `Cc1cccc(N2CCOCC3(C2)CN(c2ccccc2)C(=O)CO3)n1.O=C(O)C(F)(F)F` (configuration not stated), the “Percent Effect” value is on record as 109.1%.

Turning to `CCOc1ccc(CN(C)C(=O)COc2ccc(C)nc2)cc1`, the “Percent Effect” value is on record as -6.842%. Next, `Cc1ncsc1CCN1CCC(N(C)Cc2ncc(C(C)C)o2)C1` (configuration not stated): -3.966%. Then `CCN1CCOCC12CCN(c1cnccn1)CC2.O=C(O)C(F)(F)F`, with 94.98%. Regarding `N[C@H]1CN(C(=O)c2ccccc2Oc2ccccc2)C[C@@H]1C1CC1`, the “Percent Effect” value was -0.964%. Then `CCN1C(=O)[C@]2(CC[C@@H]3CN(C(=O)NCC(C)C)C[C@@H]32)N=C1C`, with 1.741%; and `COc1ccc(CN(C)C2CSCCSC2)c2cccnc12`, with -27.46%. In the case of `CS(=O)(=O)CCCN(CCc1cccc(F)c1)C1CC1`, the “Percent Effect” value is given as 89.73%. Then `CSc1cc2c(cc1NC(=O)NCc1ccco1)OCCO2`, with -2.93%; and `CC(C)n1ncc2c1NC(=O)C(C#N)C21CCCC1` (configuration not stated), with 15.91%; and `CC(=O)c1ccc(C(=O)N2C[C@@H](CN3CCCC3)[C@@H](CO)C2)cc1`, with -35.7%. Next, `Cc1ccc(CN2CCCC3(CCC(=O)N3)CC2)s1.O=C(O)C(F)(F)F` (configuration not stated): 3.95%; `O=C(O)c1csc(S(=O)(=O)N2CCCc3ccc(F)cc32)c1`: -8.72%. Then `O=C(NCCNc1ncccn1)NCCc1c(F)cccc1F`, with 4.613%; and `COc1cc2c(cc1C1CC(=O)NCc3nc(N(C)C)sc31)CCC2` (configuration not stated), with -15.52%; and `Fc1cccnc1Oc1cc(F)c(CN2CCCC2)c(Cl)c1`, with 96.1%. Turning to `Cn1nnc2c1CCN(C(=O)C1CCC1)C2COCCN1CCCC1.O=C(O)C(F)(F)F` (configuration not stated), the “Percent Effect” value was -13.51%.

With `CCn1ncc2c1CCCC2NCc1ccc(OC)c(C)c1` (configuration not stated), the “Percent Effect” value is on record as -3.93%. Then `CCC(=O)N1CCC[C@]2(C(=O)N(C)C)CN(c3ccccn3)C[C@@H]2C1.O=C(O)C(F)(F)F`, with 98.59%. Next, `Cc1cnn(CC2CN(Cc3nc4ccccc4o3)CCO2)c1` (configuration not stated): 139.9%.

Regarding `O=C(c1cnc(-c2ccccn2)s1)N1CCCC(n2cccn2)C1` (configuration not stated), the “Percent Effect” value worked out at 116.5%. Next, `Cc1cc(CC(=O)NCc2ccnc(OCC(F)(F)F)c2)no1`: -12.47%. Then `CN1CC2(CCN(Cc3cccnc3)CC2)c2cc(F)ccc21`, with 3.699%; and `CCn1cc(CN2CCN(C(=O)N3CCOCC3)CC2)cn1`, with 3.548%; and `CCOC(=O)c1ccc(N2CCN(Cc3c(C)nn(C)c3Cl)CC2)nc1`, with -11.85%. Next, `CC(O)c1cn(C2CCN(C(=O)C3(C)CCCCC3)CC2)nn1` (configuration not stated): 29.6%; `CCC1=NC2(CCC(C(=O)Nc3ccc(F)cc3)CC2)C(=O)N1C` (configuration not stated): 104.8%.

As to `Cn1cc(N2CCC(NC(=O)c3ccccc3F)C2=O)cn1` (configuration not stated), the “Percent Effect” value is on record as 1.627%. Next, `COCC1CN(Cc2ccc(C)o2)Cc2ncn(CC3CC3)c21` (configuration not stated): 4.542%; `CCC(Oc1ccc(N(C)S(C)(=O)=O)cc1)C(=O)NC` (configuration not stated): 9.37%; `Cc1ccc(S(=O)(=O)NC(=O)C2(c3ccccc3)CCC2)c(C)c1`: 104.1%. Next, `Cc1n[nH]c(C)c1CCN(C)C(=O)c1ccc(CCC(C)(C)O)cc1`: 11.25%. Regarding `CCOC(=O)N1CCN(C(=O)c2sc(-c3ccccc3F)nc2C)CC1`, the “Percent Effect” value is listed as 4.725%. Next, `Cc1n[nH]c(-c2ccc(NC(=O)C(C)(C)N3CCN(C)CC3)cc2)n1`: -11.99%; `CNC(=O)N1CCC2(COCc3c(C)nc(NCc4ccco4)nc32)C1` (configuration not stated): -16.5%. Then `c1ccc(CCCN2CCCC(Nc3cnc4ccccc4n3)C2)cc1` (configuration not stated), with 45.74%; and `NC(=O)c1cnn2c1NCC(CNCCc1ccco1)C2` (configuration not stated), with -4.106%. Take `CC(C)NC(=O)[C@@H]1CC[C@@H]2[C@@H](CCN2Cc2cn(C)c3ccccc23)O1.O=C(O)C(F)(F)F`: the “Percent Effect” value is recorded as -4.98%. On to `COc1cccc(CCNC(=O)CN2CCN(C)CC2C)c1` (configuration not stated), for which the “Percent Effect” value was found to be 5.841%. Then `CS(=O)(=O)N1CCN(C(=O)c2cnn3c2OCCC3)CC1`, with 124.7%. Next, `CC(C)N(Cc1ccc(C#N)cc1)C(=O)Nc1ccncc1`: -13.59%; `CC(=O)N1CCN(Cc2nccs2)CC2(CC(=O)N(C)C2)C1.O=C(O)C(F)(F)F` (configuration not stated): 92.61%. Next, `CN(C)C(=O)c1cc2c(s1)CCN(C(=O)CCCN1CCCCC1)C2`: -52.48%.
